Test results published in the antibiotic and cytotoxicity screens of Wong et al. (2023).
Screen size: about 39,000 compounds; about 3,300 (8.5%) were called active. Only a selection was taken, and actives are over-represented in it overall.

Tested on: HepG2
Test: cytotoxicity call (relative viability < 0.9)
Conditions: 10 µM

| SMILES | cytotoxicity call |
| --- | --- |
| C[C@@H]1CCCCO[C@@H](CN(C)S(=O)(=O)c2ccc(Cl)cc2)[C@@H](C)CN([C@H](C)CO)C(=O)c2cc(NS(=O)(=O)c3ccccc3)ccc2O1 | inactive |
| Cc1ccc(S(=O)(=O)Nc2cccc3c2O[C@H](CN(C)S(=O)(=O)c2cccs2)[C@H](C)CN([C@H](C)CO)C3=O)cc1 | inactive |
| O=C1CCC(=O)NCC/C=C/CCN1 | inactive |
| Cc1ccc2c(Cl)cc(Cl)c(O)c2n1 | inactive |
| C[C@H](CO)N1C[C@H](C)[C@@H](CN(C)C(=O)CCC(F)(F)F)OCCCC[C@H](C)Oc2ccc(NC(=O)CCC(F)(F)F)cc2C1=O | inactive |
| O=C(C[C@H]1CC[C@H]2[C@@H](COC[C@@H](O)CN2S(=O)(=O)c2cccc(F)c2)O1)NCc1ccc2c(c1)OCO2 | inactive |
| C[C@@H]1CN([C@H](C)CO)C(=O)c2cc(NC(=O)NC3CCCCC3)ccc2O[C@@H]1CN(C)Cc1ccc(Oc2ccccc2)cc1 | active |
| C[C@@H]1CN([C@H](C)CO)C(=O)c2cc(NC(=O)Nc3ccc4c(c3)OCO4)ccc2O[C@@H](C)CCCCO[C@@H]1CN(C)Cc1ccccc1 | inactive |
| C[C@H](CO)N1C[C@H](C)[C@H](CN(C)C(=O)CCC(F)(F)F)OCCCC[C@H](C)Oc2ccc(NC(=O)CCC(F)(F)F)cc2C1=O | inactive |
| COc1ccc2c3c([nH]c2c1)[C@@H](CO)N(C[C@]13CCN(CC1)C(=O)Nc1cccc(c1)F)C(=O)c1ccc(cc1)F | inactive |
| CC(=O)OC[C@H]1O[C@@H](n2cc(C)c(=O)[nH]c2=O)C[C@@H]1OC(C)=O | inactive |
| C[C@H](CO)N1C[C@H](C)[C@@H](CN(C)CC2CCCCC2)Oc2c(NC(=O)Cn3cnnn3)cccc2C1=O | inactive |
| COc1ccc(NC(=O)Nc2ccc3c(c2)C(=O)N([C@@H](C)CO)C[C@H](C)[C@H](CN(C)C(=O)NC2CCCCC2)OCCCC[C@H](C)O3)cc1 | inactive |
| C[C@@H]1CCCCO[C@H](CN(C)S(=O)(=O)c2ccc(F)cc2)[C@H](C)CN([C@@H](C)CO)C(=O)c2cc(NC(=O)c3ccccc3)ccc2O1 | inactive |
| CC(C)N1C[C@H](C)[C@@H](CN(C)Cc2ccc(Oc3ccccc3)cc2)Oc2c(NC(=O)C3CCNCC3)cccc2C1=O | active |
| CN1CCN(C(=O)C[C@@H]2CC[C@@H]3[C@H](COC[C@H](O)CN3S(=O)(=O)c3cccc(Cl)c3)O2)CC1 | inactive |
| C[C@@H]1CN([C@H](C)CO)C(=O)CCCn2cc(nn2)CO[C@@H]1CN(C)S(=O)(=O)c1ccc2c(c1)OCCCO2 | inactive |
| C[C@H]1CN([C@@H](C)CO)C(=O)c2cccc(NC(=O)Nc3ccc(F)cc3)c2O[C@H]1CN(C)Cc1ccc(Cl)c(Cl)c1 | inactive |
| C[C@@H]1CN([C@H](C)CO)S(=O)(=O)c2ccc(C#Cc3ccncc3)cc2O[C@@H]1CN(C)S(=O)(=O)c1ccc(F)cc1 | active |
| COc1ccc(NC(=O)Nc2ccc3c(c2)C(=O)N([C@@H](C)CO)C[C@H](C)[C@@H](CN(C)S(=O)(=O)c2ccc(C)cc2)OCCCC[C@@H](C)O3)cc1 | active |
| COc1ccc(C#Cc2ccc3c(c2)[C@H]2[C@H](CCN2C(=O)Nc2ccc(C(F)(F)F)cc2)[C@H](CO)N3C)cc1 | inactive |
| C[C@H]1CN([C@@H](C)CO)S(=O)(=O)c2ccc(C#CCN(C)C)cc2O[C@H]1CN(C)S(=O)(=O)c1cccc(F)c1 | inactive |
| OC[C@H]1CC[C@@H]2O[C@H](CCc3ccc(C#CCc4ccccc4)cc3)[C@H](n3cc(-c4ccccc4)nn3)C[C@@H]2O1 | inactive |

| SMILES | cytotoxicity call |
| --- | --- |
| COc1ccc(NC(=O)Nc2cccc3c2O[C@@H](CN(C)C(=O)Nc2cccc4ccccc24)[C@H](C)CN([C@H](C)CO)C3=O)cc1 | inactive |
| C[C@H](CO)N1C[C@H](C)[C@H](CN(C)Cc2ccc(C(F)(F)F)cc2)Oc2ccc(NC(=O)Nc3ccccc3)cc2C1=O | active |
| Cc1noc(C)c1NC(=O)Nc1ccc2c(c1)CC(=O)N([C@H](C)CO)C[C@@H](C)[C@H](CN(C)Cc1ccc(Cl)c(Cl)c1)O2 | inactive |
| NC(=O)NCc1ccccn1 | inactive |
| Cc1noc(C)c1NC(=O)Nc1ccc2c(c1)C(=O)N([C@@H](C)CO)C[C@@H](C)[C@@H](CN(C)C(=O)NC1CCCCC1)OCCCC[C@@H](C)O2 | inactive |
| C[C@H](CO)N1C[C@H](C)[C@H](CN(C)CC2CCCCC2)Oc2ccc(NC(=O)Nc3ccc(F)cc3)cc2CC1=O | active |
| C[C@@H]1CN([C@H](C)CO)C(=O)c2cccc(NC(=O)c3ccncc3)c2O[C@H]1CN(C)S(=O)(=O)c1ccc(F)cc1 | inactive |
| Cc1cc(=O)[n+]2cccc(O)c2[nH]1 | inactive |
| C[C@H]1CN([C@@H](C)CO)C(=O)c2cc(NS(=O)(=O)c3ccc(Cl)cc3)ccc2O[C@H]1CN(C)Cc1ccc(Oc2ccccc2)cc1 | inactive |
| C[C@@H]1CN([C@@H](C)CO)C(=O)c2cc(NC(=O)CCCN(C)C)ccc2O[C@@H](C)CCCCO[C@@H]1CN(C)S(=O)(=O)c1cn(C)cn1 | inactive |
| S=C1NCN(CCc2ccccc2)CN1 | inactive |
| CN(C)CCCNC(=O)C[C@@H]1CC[C@@H]2[C@H](COc3ccc(NC(=O)NC4CCCC4)cc3C(=O)N2C)O1 | inactive |
| Cc1ccc(S(=O)(=O)Nc2ccc3c(c2)C(=O)N([C@@H](C)CO)C[C@H](C)[C@@H](CN(C)Cc2ccc(Cl)c(Cl)c2)OCCCC[C@H](C)O3)cc1 | active |
| C[C@@H]1CN([C@@H](C)CO)C(=O)Cc2cc(NC(=O)C3CCCCC3)ccc2O[C@@H]1CN(C)Cc1ccc(C(F)(F)F)cc1 | active |
| C[C@H](CO)N1C[C@H](C)[C@@H](CN(C)Cc2ccc(Cl)c(Cl)c2)Oc2ccc(NS(=O)(=O)c3ccc(Cl)cc3)cc2C1=O | active |
| C#CCN1C(=O)N(C(=O)c2ccccc2)[C@@H]2c3ccccc3O[C@@]1(COCc1ccc(OC)cc1)[C@@H]2CO[Si](C)(C)C(C)(C)C | inactive |
| C[C@H](CO)N1C[C@H](C)[C@@H](CN(C)Cc2ccc(Oc3ccccc3)cc2)Oc2ccc(NC(=O)Nc3ccc(F)cc3)cc2CC1=O | active |
| C[C@H]1CN([C@@H](C)CO)C(=O)c2cccc(NC(=O)C3CC3)c2O[C@H]1CN(C)S(=O)(=O)c1cn(C)cn1 | inactive |
| C[C@H](CO)N1C[C@H](C)[C@@H](CN(C)Cc2ccc(C(=O)Nc3ccccc3N)cc2)Oc2c(NC(=O)Nc3ccc4c(c3)OCO4)cccc2C1=O | inactive |
| COc1ccc(C#Cc2ccc3c(c2)O[C@H](CN(C)C(C)=O)[C@H](C)CN([C@H](C)CO)S3(=O)=O)cc1 | inactive |
| C[C@H]1CCCCO[C@@H](CN(C)C(=O)c2ccncc2)[C@@H](C)CN([C@@H](C)CO)C(=O)c2cc(NS(=O)(=O)c3ccc(Cl)cc3)ccc2O1 | inactive |
| C[C@@H]1CN([C@H](C)CO)C(=O)Cc2cc(NS(C)(=O)=O)ccc2O[C@@H]1CN(C)C(=O)Nc1ccc(C(F)(F)F)cc1 | inactive |
| C[C@@H]1CCCCO[C@@H](CN(C)C(=O)CCC(F)(F)F)[C@@H](C)CN([C@H](C)CO)C(=O)c2cc(NS(=O)(=O)c3ccc(F)cc3)ccc2O1 | inactive |

| SMILES | cytotoxicity call |
| --- | --- |
| O=C(Cn1cnnn1)NS(=O)(=O)c1ccccc1 | inactive |
| CN(C)S(=O)(=O)N(C)c1ccccc1 | inactive |
| CNC[C@@H]1Oc2ccc(NC(=O)Cn3cnnn3)cc2CC(=O)N([C@@H](C)CO)C[C@@H]1C | inactive |
| C[C@H]1CN([C@@H](C)CO)C(=O)c2cccc(NC(=O)Nc3ccc4c(c3)OCO4)c2O[C@H]1CN(C)Cc1ccc(-c2ccccc2)cc1 | inactive |
| O=C(O)c1csc2ccccc12 | inactive |
| CN(C)CCC=C1c2ccccc2CCc2ccccc21.Cl | active |
| C[C@H]1CN([C@@H](C)CO)C(=O)Cc2cc(NC(=O)NC3CCCCC3)ccc2O[C@H]1CN(C)Cc1ccc(-c2ccccc2)cc1 | inactive |
| COc1ccc(CN(C)C[C@H]2OCCCC[C@@H](C)Oc3ccc(NC(=O)Nc4c(C)noc4C)cc3C(=O)N([C@H](C)CO)C[C@@H]2C)cc1 | inactive |
| C[C@@H]1CCCCO[C@H](CN(C)Cc2ccc(C(=O)O)cc2)[C@@H](C)CN([C@H](C)CO)C(=O)c2cc(NC(=O)C3CCCCC3)ccc2O1 | inactive |
| O=C(C[C@H]1C[C@H]2c3cc(NS(=O)(=O)c4ccc(F)cc4)ccc3O[C@H]2[C@H](CO)O1)NCc1cccnc1 | inactive |
| C[C@H]1CCCCO[C@@H](CN(C)CC2CCCCC2)[C@@H](C)CN([C@@H](C)CO)C(=O)c2cc(NC(=O)Nc3ccc(C(F)(F)F)cc3)ccc2O1 | active |
| C[C@H](CO)N1C[C@H](C)[C@@H](CN(C)C(=O)c2cc(Cl)cc(Cl)c2)OCc2ccccc2-c2c(n(C)c3ccccc23)C1=O | active |
| C[C@@H]1CN([C@@H](C)CO)C(=O)Cc2cc(NS(=O)(=O)c3ccc(Cl)cc3)ccc2O[C@H]1CN(C)Cc1ccc(-c2ccccc2)cc1 | active |
| CC(C)NC(=O)N(C)C[C@@H]1Oc2cc(C#Cc3cccc(F)c3)ccc2S(=O)(=O)N([C@H](C)CO)C[C@H]1C | inactive |
| Clc1ccc2ncccc2c1 | inactive |
| CC(C)(C)OC(=O)CC[C@]12N=C(c3ccc(OCCCO)cc3)O[C@H]1c1ccccc1N(Cc1ccccc1)C2=O | inactive |
| C[C@@H]1CCCCO[C@@H](CN(C)Cc2ccc3c(c2)OCO3)[C@@H](C)CN([C@H](C)CO)C(=O)c2cc(NC(=O)NC3CCCCC3)ccc2O1 | inactive |
| C[C@@H]1CN([C@@H](C)CO)S(=O)(=O)c2ccc(C#CCN(C)C)cc2O[C@@H]1CN(C)Cc1ccc(F)cc1 | inactive |
| Cc1ccc(S(=O)(=O)Nc2ccc3c(c2)C(=O)N([C@@H](C)CO)C[C@@H](C)[C@@H](CN(C)C(=O)Nc2ccc4c(c2)OCO4)OCCCC[C@H](C)O3)cc1 | inactive |
| CS(=O)(=O)Nc1ccc2c(c1)[C@H]1C[C@@H](CC(=O)NCC3CC3)O[C@@H](CO)[C@H]1O2 | inactive |
| O=C(NC(CO)C(O)c1ccc([N+](=O)[O-])cc1)C(Cl)Cl (configuration not stated) | active |
